Cav3 T inh: Cav3.2 calcium influx blockers – cell-based, Fluo-4 calcium fluorescence, FDSS, MLSMR library, primary screen | Voltage-dependent T-type calcium channel subunit alpha-1H (Homo sapiens), O95180 | Cav3.2-expressing cells; hits give low values | actives 4% (n = 100,000) | B-score at 10 µM;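 active means single-dose well whose peak fluorescence ratio is a statistical outlier from its plate by either plate-standardised score or position-corrected B-score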
DAT uptake mod: changed hDAT dopamine uptake under cocaine IC80, either direction, primary screen, cocaine antagonist project, cell-based, LLC-PK1 hDAT, [14C]-dopamine uptake, MLSMR. LLC-PK1 hDAT cells, [14C]-dopamine uptake with cocaine IC80; actives deviate in either direction. actives 1.3% (n = 110,000). B-score at 10 µM;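 active means Z score or B-score, a plate-position-corrected score, falls beyond the plate's 99.7% confidence bounds, in either direction; inactive means both scores lie inside the 99.7% bounds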
Smad3 inh: Smad3/FoxH1 peptide binding inhibitors, primary screen, biochemical, TR-FRET; Mothers against decapentaplegic homolog 3 (Homo sapiens), P84022; TR-FRET Smad3/Dy647-FoxH1 peptide binding, europium anti-His; inhibition, % at 25 µM; actives 0.29% (n = 88,000); AID 630, 2007;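 active means compounds that reduce the energy-transfer binding signal between the protein and its labelled peptide by more than half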
Target sequence (P84022 whole entry, looked up): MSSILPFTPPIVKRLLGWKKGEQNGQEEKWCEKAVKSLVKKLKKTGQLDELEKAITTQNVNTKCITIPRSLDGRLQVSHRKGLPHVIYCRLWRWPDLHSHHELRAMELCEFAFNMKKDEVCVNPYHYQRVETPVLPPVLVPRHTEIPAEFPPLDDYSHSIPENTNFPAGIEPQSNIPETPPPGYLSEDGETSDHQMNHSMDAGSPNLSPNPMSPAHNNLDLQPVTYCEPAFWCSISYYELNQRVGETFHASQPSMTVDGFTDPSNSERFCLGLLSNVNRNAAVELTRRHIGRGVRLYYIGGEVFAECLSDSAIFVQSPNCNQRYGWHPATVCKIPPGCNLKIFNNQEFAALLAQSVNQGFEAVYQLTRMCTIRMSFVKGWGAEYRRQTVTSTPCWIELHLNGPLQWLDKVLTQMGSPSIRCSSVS
PostGolgi yeast: phenotypic screen on post-Golgi transport, primary screen; post-Golgi transport phenotypic cell assay; inhibition, % at 10 µM; actives 0.9% (n = 98,000); AID 739, 2007;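 further: yeast cells grown in 1536-well plates; yeast grown about 18 h at 30C before absorbance read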
TNAP act mid DEA: human TNAP enzyme activators, primary screen, biochemical, luminescent, intermediate phosphate acceptor level. purified TNAP, CDP-star luminescence, 100 mM DEA, 30 min; hits give high values; scale: 0 levamisole-inhibited, 1 vehicle-only enzyme. activation factor at 20 µM. 64,000 tested, under 10 active;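 active means activation factor of at least 2 at 20 µM, relative to controls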
PostGolgi ctrl: growth inhibition of yeast control strain, primary screen, counter-screen for post-Golgi transport modulator project; efflux-deficient yeast background strain, growth absorbance A615, 16 h; inhibition, % at 10 µM; actives 5% (n = 98,000); AID 738, 2007
A number is an active result. The list is not random: actives were taken first. Their share in the collection is about 8.7%. Unless noted, no stated cut-off is given here; in the data, active means inhibition above about 30%; inactive means the rest.

`Cc1cc(Cl)c(S(=O)(=O)Nc2ccc3c(c2)OCO3)cc1OCC(=O)NC1CCCCC1` gave Cav3 T inh -4.2, DAT uptake mod inactive, Smad3 inh inactive, PostGolgi yeast inactive and PostGolgi ctrl inactive.
CSc1ccc(C(=S)N2CCN(Cc3ccccc3)CC2)cc1 was read as Cav3 T inh inactive, DAT uptake mod inactive, Smad3 inh inactive, PostGolgi yeast inactive and PostGolgi ctrl inactive.
Screening COC(=O)c1cc(=O)n(Cc2cccs2)c(=NCc2cccs2)s1 returned Cav3 T inh inactive, DAT uptake mod inactive, PostGolgi yeast inactive, TNAP act mid DEA inactive and PostGolgi ctrl 31.
`Cc1ccc(Nc2nc(Nc3ccc(C)cc3)nc(SC3=NCCS3)n2)cc1` gave Smad3 inh inactive, PostGolgi yeast inactive and PostGolgi ctrl 38.
O=C(Nc1ccc(Cl)cc1)N1CCC(c2nc(-c3ccccc3Cl)no2)CC1 was read as Cav3 T inh inactive, DAT uptake mod inactive, Smad3 inh inactive, PostGolgi yeast inactive and PostGolgi ctrl 40.
`COC(=O)c1c(C)cc(OC(C)=O)c(C)c1OC(C)=O` gave Cav3 T inh inactive, DAT uptake mod inactive, Smad3 inh inactive, PostGolgi yeast inactive, TNAP act mid DEA inactive and PostGolgi ctrl inactive.
Screening O=C(COc1ccc(Cl)cc1)Nc1ncccn1 returned Cav3 T inh inactive, DAT uptake mod inactive, Smad3 inh inactive, PostGolgi yeast inactive, TNAP act mid DEA inactive and PostGolgi ctrl inactive.
For O=C(CSc1ccc2ccccc2c1)Nc1ccncc1 the results were PostGolgi yeast 103 and PostGolgi ctrl 92.
COc1ccc(C2c3c(ncn(CCN4CCOCC4)c3=N)Oc3ccc4ccccc4c32)cc1 (stereo not given) was read as Cav3 T inh inactive, DAT uptake mod 3.4, Smad3 inh inactive, PostGolgi yeast inactive and PostGolgi ctrl inactive.
For O=[N+]([O-])c1cccc(-c2nc(-c3cccs3)c(-c3cccs3)[nH]2)c1 the results were Cav3 T inh inactive, DAT uptake mod inactive, PostGolgi yeast inactive and PostGolgi ctrl inactive.
Screening CCOC(=O)c1cnc2ccc(OCC)cc2c1N1CCN(c2ccccc2OC)CC1 returned Cav3 T inh inactive, DAT uptake mod inactive, Smad3 inh inactive, PostGolgi yeast inactive and PostGolgi ctrl 59.
CC1=C(C(=O)OC2CCCC2)C(c2ccc(C)o2)C2=C(CC(c3cccs3)CC2=O)N1 (stereo not given) was read as Cav3 T inh -5.9, DAT uptake mod inactive, Smad3 inh inactive, PostGolgi yeast inactive, TNAP act mid DEA inactive and PostGolgi ctrl inactive.
CCOc1cc(-c2cc(-c3ccc(N)cc3)nc(N)c2C#N)ccc1O was read as Cav3 T inh inactive, DAT uptake mod inactive, Smad3 inh inactive, PostGolgi yeast inactive, TNAP act mid DEA inactive and PostGolgi ctrl inactive.
COc1ccc(OC)c(NC(=S)N2CCN(C/C=C/c3ccccc3)CC2)c1 was read as Cav3 T inh inactive, DAT uptake mod inactive, PostGolgi yeast inactive and PostGolgi ctrl inactive.
O=[N+]([O-])c1ccc(-c2nc(-c3cccs3)c(-c3cccs3)[nH]2)cc1 was read as Cav3 T inh inactive, DAT uptake mod inactive, PostGolgi yeast inactive and PostGolgi ctrl 60.
`O=C(N/N=C/c1ccc(Br)o1)/C(=C/c1ccc([N+](=O)[O-])cc1)NC(=O)c1ccccc1` gave Cav3 T inh -4.91, DAT uptake mod inactive, PostGolgi yeast inactive and PostGolgi ctrl inactive.
For O=c1cc(-c2ccccc2)[nH]n1-c1ccc([N+](=O)[O-])cc1 the results were Cav3 T inh -4, DAT uptake mod -2.5, PostGolgi yeast inactive and PostGolgi ctrl inactive.
`CCOC(=O)N1CCN(C(=O)C2CCCN(S(=O)(=O)c3cccnc3)C2)CC1` (stereo not given) gave Cav3 T inh inactive, DAT uptake mod inactive, Smad3 inh inactive, PostGolgi yeast inactive, TNAP act mid DEA inactive and PostGolgi ctrl inactive.
Screening CCOc1ccc(N=c2scc(-c3ccccc3)n2CCO)cc1 returned Cav3 T inh inactive, DAT uptake mod inactive, Smad3 inh inactive, PostGolgi yeast inactive and PostGolgi ctrl inactive.
For O=C(Cc1ccccc1)NCCn1ccc2ccccc21 the results were Cav3 T inh inactive, DAT uptake mod inactive, Smad3 inh inactive, PostGolgi yeast inactive, TNAP act mid DEA inactive and PostGolgi ctrl inactive.
